# Assay results reported in PubChem BioAssay (NCATS).
# Inconclusive results are not listed. Active and inactive are the calls of the source. Calls come from the whole dose curve.
# Assay: qHTS Assay for Lipid Storage Modulators (AID 1519); for activity change, negative = inhibition: % is set by controls: 0 for no effect and ±100 for the full control effect
# Conditions: Drosophila S3 cells, BODIPY lipid droplet/cell ratio, laser cytometry, cells loaded with oleic acid
# Text: NIH Molecular Libraries Probe Production Centers Network [MLPCN]
# NIH Chemical Genomics Center [NCGC]
# Assay Submitter (PI): Beller, Mathias; Max-Planck-Institut fur Biophysikalische Chemie
# NCGC Assay Overview: Storing lipids as a reservoir for energy or the anabolism of elementary metabolites is a common feature of probably all cells and is conserved from bacteria to humans. The universal cellular lipid storage organelle is the so-called lipid storage droplet (LD). Although ubiquitous, LDs share a simple structure composed of a hydrophobic core that harbors the storage lipids, which is shielded by a droplet-specific phospholipid monolayer to which proteins are attached. The current model of LD biogenesis involves an incorporation of the lipid core into the membrane leaflets of the endoplasmic reticulum (ER) followed by a subsequent budding-like maturation of a LD, which ultimately pinches off. Once released, LD volume can increase by localized lipogenesis or fusion of existing droplets. Storage lipids are re-mobilized enzymatically by lipase activity. Lipase regulation in the adipocyte is heavily studied and involves multiple components including catecholamine signaling, the LD-associated proteins Perilipin and comparative gene identification-58 (CGI-58) and at least two lipases named hormone sensitive lipase (HSL) and adipocyte triglyceride lipase (ATGL). LD regulation outside of the adipocyte is poorly understood and only few components are known. However, there is an urgent need to learn more about ectopic fat depots as mislocalized storage of lipids, for example in the liver or muscle, is an eminent health problem associated with insulin resistance or the metabolic syndrome. We developed a laser-scanning cytometer assay to enable 1,536-well screening and combined the results of the small molecules screen with an RNAi database based on lipid storage.
# NCGC Assay Protocol Summary:
# We dispensed 4 uL of cells at 1.25 x 10^6 cells/mL into LoBase Aurora COC 1,536-well plates (black walled, clear bottom) with a bottle-valve solenoid-based dispenser (Aurora) to obtain 5,000 cells/well. Triacsin C (Sigma-Aldrich T-4540), an inhibitor of long-chain fatty acyl CoA synthetase that blocks synthesis of triglycerides, was used as a positive control for lipid under-storage. A total of 23 nL of compound solution of different concentrations were transferred to the assay plates using a Kalypsys pin tool equipped with a 1,536-pin array containing 10-nL slotted pins (FP1S10, 0.457-mm diameter, 50.8 mm long; V&P Scientific). One microliter of oleic acid (400 uM) was added, and the plate was lidded with stainless steel rubber gasket lined lids containing pinholes. […] Fluorescence was detected by excitation of the fluorophores with a 488-nm laser on an Acumen Explorer (TTP Lab Tech). The total intensity in channel 1 (500-530 nm) reflected lipid droplet accumulation. […] The ratio of the total intensity in PMT channel 1 over total intensity of channel 3 was also calculated. Percent activity was computed relative to an internal control (100% inhibited lipid droplet deposition due to the presence of 20 uM Triacsin C), which was added to 32 wells/plate.
# [1] = measured here: cell count channel max response
# [2] = measured here: lipid channel max response
Compound,"activity change, negative = inhibition (at 25.7 µM (top of the series))",max response [1],max response [2],"activity change, negative = inhibition (at 57.5 µM (top of the series))"
CN(C)[C@@H]1C(=O)C(C(N)=O)=C(O)[C@]2(O)C(=O)C3=C(O)c4c(O)ccc(Cl)c4[C@](C)(O)[C@H]3C[C@@H]12,0.321% (inactive),-2.07%,-2.35%,
CC(C)(C)NC[C@H](O)c1cc(Cl)c(N)c(Cl)c1,-0.0671% (inactive),1.84%,2.72%,
CO[C@@H](C)[C@](O)(C(=O)OCC1=CCN2CC[C@@H](O)[C@H]12)C(C)C,-0.0062% (inactive),-11.3%,-10.6%,
C[C@@]12CCC(=O)C=C1C=C[C@H]1[C@H]3CC[C@](O)(CCC(=O)O)[C@]3(C)CC[C@@H]12,-0.688% (inactive),-7.2%,-8.17%,
CN1CCC2(CC1)CCN(C(=O)c1ccco1)CC2,,21.1%,24.5%,1.82% (inactive)
CC(=O)OC1CC2C(C)(C)C(=O)C=C[C@]2(C)C2CC[C@]3(C)C(=CC(=O)OC3c3ccoc3)[C@]12C (some centres not stated),,5.48%,6.78%,-3.77% (inactive)
CC(=O)OC1CC[C@@]2(C)C3CC[C@]4(C)C(=O)CCC4C3CC[C@H]2C1 (some centres not stated),,-8.94%,-14.8%,-0.903% (inactive)
CC1=CCCC2C1(C)CCC(C)C2(C)CC/C(C)=C/C[n+]1cn(C)c2c(N)ncnc21 (configuration not stated),,2.19%,13.1%,6.88% (inactive)
O=C(c1ccncc1)N1CCC2(CC1)CN(Cc1ccccc1)C2,,-4.26%,-4.05%,-1.45% (inactive)
CCN1C[C@@]2(C)CC[C@@H](OC)[C@@]34C2C(O)[C@@]2(OCO[C@]25CC(OC)C2C[C@@]3(O)C5C2O)C14 (some centres not stated),,1.33%,4.66%,2.86% (inactive)
COc1ccc2c(c1)[C@@]13CCCCC1[C@@H](C2)N(C)CC3 (some centres not stated),,4.27%,15.7%,7.37% (inactive)
C[C@@]12CCC3C(CCC4=CC(=O)CC[C@]43C)C1CCC2O (some centres not stated),,0.874%,1.24%,-1.38% (inactive)
Cc1[nH]c2ccccc2c1CN(C)C,,9.14%,21.3%,11.5% (inactive)
COc1ccc(/C=C/c2cc(O)cc(O)c2)cc1,,1.7%,6.07%,4.7% (inactive)
